# Results from PubChem BioAssay (EPA / NIEHS).
# Results filed as inconclusive are left out. The source made the active and inactive calls. Rule for the calls, unless noted: active = hit-call score of the fitted dose curve at least 0.9, where 1 is the maximum; inconclusive = response in the unintended direction; inactive = score below 0.9.
# Key:
# [1] = test system: SRY-box transcription factor 17 (SOX17) Protein Expression, Deisenroth Lab, SOX17 (gene 64321); assay: CCTE_Deisenroth_DEVTOX-GLR_legacy_Sox17: (Legacy) CCTE's DevTox GLR-Endo Assay Evaluation of SRY-box transcription factor 17 (SOX17) Protein Expression, Deisenroth Lab (AID 2284341; active = hit-call score of the fitted dose curve at least 0.9, where 1 is the maximum; inactive = score below 0.9); settings: actives raise or lower the signal
# Procedure, shortened: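 RUES2-GLR human pluripotent cells, seeded 24 h, then differentiated 48 h in defined media with two chemical exposures 24 h apart (1 nM - 200 uM, 10 points). Sox17+ fraction from high-content fluorescence imaging; bidirectional fit versus 0.2% DMSO.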
# [2] = test system: SRY-box transcription factor 2 (SOX2) Protein Expression, Deisenroth Lab, SOX2 (gene 6657); assay: CCTE_Deisenroth_DEVTOX-GLR_legacy_Sox2: (Legacy) CCTE's DevTox GLR-Endo Assay Evaluation of SRY-box transcription factor 2 (SOX2) Protein Expression, Deisenroth Lab (AID 2284346; active = hit-call score of the fitted dose curve at least 0.9, where 1 is the maximum; inactive = score below 0.9)
# Procedure, shortened: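 RUES2-GLR human pluripotent cells were differentiated for 48 h with two chemical doses 24 h apart, over 1 nM-200 uM. Sox2+ cells were those above 5x BMAD of the endoderm-control median; percent Sox2+ minus the 0.2% DMSO median was used, from n=4 replicates.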
# [3] = CCTE_Deisenroth_H295R-HTRF_384WELL_ESTRADIOL: CCTE's H295R-HTRF Assay Evaluation of Estradiol Concentration, Deisenroth Lab (AID 2284361; active = hit-call score of the fitted dose curve at least 0.9, where 1 is the maximum; inactive = score below 0.9); settings: actives raise or lower the signal
# Protocol: CCTE_Deisenroth_H295R-HTRF_384WELL assay is a cell-based, multiplex-readout assay that uses H295R, a human adrenocortical carcinoma cell line, with measurements taken at 48 hours after chemical dosing in a 384-well microplateCCTE_Deisenroth_H295R-HTRF_384WELL_ESTRADIOL is one of 3 assay components calculated in the CCTE_Deisenroth_H295R-HTRF_384WELL assay (2 hormones and 1 viability components). It is designed to make measurements of hormone induction, a form of inducible reporter, as detected with Homogenous Time Resolved Fluorescence immunoassay technology.This assay endpoint, CCTE_Deisenroth_H295R-HTRF_384WELL_ESTRADIOL, was analyzed with bidirectional fitting relative to DMSO as the negative control and baseline of activity. Using a type of inducible reporter, gain or loss-of-signal activity using Homogenous Time Resolved Fluorescence technology was used to understand synthesis of estradiol in the H295R cell line at 48hr of chemical exposure. To generalize the intended target to other relatable targets, this assay endpoint is annotated to the steroid hormone intended target family, where the subfamily is estrogens.
# Standard operating procedures for the cell culture medium, maintenance, expansion, and cryopreservation of the NCI-H295R adrenocortical carcinoma adherent cell line were adopted directly from guideline specifications7,13. The assay workflow follows a three-day protocol consistent with the paradigm defined in OECD TG 456 and U.S. EPA OCSPP Guideline 890.1550. On day 0, cells are plated in 384-well microplates and acclimated for 24 hours. On Day 1, test chemicals are dispensed into separate 384-well microplates in a nine-point 2X dilution series (0.002 - 200 uM). Without aspirating the growth medium on the assay plates, test chemical suspension is dispensed to achieve a final 1X nominal concentration. Each chemical is run in technical triplicate at a final dilution series of 0.001 - 100 uM. On Day 3, following a 48-hour incubation period with test chemical, the conditioned medium samples are collected and transferred to 384-well sample storage plates. HTRF direct immunoassay technology is employed to detect E2 and T analytes in H295R conditioned medium. HTRF assays for E2 and T are performed with matched conditioned medium samples according to the manufacturer's protocol. Fluorescent endpoint measurements are conducted with a microplate reader equipped with an HTRF-compatible filter set (ex: 320 (10) nM; em: 620 (10) and 665 (10) nM). A multiplexed cell viability assay is implemented on the same plates used for chemical testing using the Promega CellTiter-Glo 2.0 assay. […] After collecting conditioned medium samples on Day 3, the viability assay is immediately performed and luminescence readings measured on a microplate reader. […]
# SERPINA7 (gene 6906) = assay: CCTE_GLTED_hTBG: CCTE's human Thyroxine-binding Globulin (TBG) Inhibition Assay, Great Lakes Toxicology and Ecology Division (GLTED) Lab (AID 2284343);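 note: active chemicals lower fluorescence versus DMSO baseline by displacing probe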
# Procedure, shortened: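 Human TBG incubated 2 h with test chemical; displacement of ANSA probe read by fluorescence, 380 nm excitation/475 nm emission. Loss of signal relative to DMSO.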
# [4] = CCTE_Mundy_HCI_iCellGluta_NOG_NeuronCount: CCTE's Neurite Outgrowth Assay in iCellGluta cells for Neuron Count, Mundy Lab (AID 2284340);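 note: cells fixed about 48 h after compound addition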
# Procedure, shortened: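 Neuron count read by automated high-content imaging of Hoechst 33342 and betaIII-tubulin/Alexa Fluor-488 labelling in human iPSC glutamatergic neurons. Activity fitted relative to DMSO.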
# [5] = CCTE_Mundy_HCI_iCellGluta_NOG_NeuriteCount: CCTE's Neurite Outgrowth Assay in iCellGluta cells for Neurite Count, Mundy Lab (AID 2284342);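 note: chemical exposure about 48 hours starting 2 hours after plating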
# [6] = VALA_MIGHUV1_ScratchOnly_WoundArea: VALA Sciences human Umbilical Vein Endothelial Cell Migration (MIGHUV) Assay, Area of Scratch Wound Inhibited Recovery (AID 2284336)
# Procedure, shortened: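 HUVEC monolayers (9000 cells/well) were scratched after 24 h, dosed within 30 min (six concentrations, triplicate, 0.1% DMSO), allowed 24 h recovery, then fixed. Hoechst-stained nuclei in the wound imaged; cytochalasin D as reference.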
# [7] = VALA_TUBIPS_Antagonist_CellCount: Viability Assessment in the VALA Sciences human iPS-derived Endothelial Tubule Formation (TUBIPS) Antagonism Assay (AID 2284335)
# Protocol: (§1) VALA_TUBIPS_Agonist is a cell-based, multiplexed assay that uses human iPS-derived endothelial cells (iPSC). Measurements were taken 72 hours after chemical dosing in a 96-well plate.VALA_TUBIPS_Antagonist_CellCount is the one of two assay components measured from the VALA_TUBIPS_Antagonist assay. It is designed to make measurements of viability, a form of viability reporter, as detected with fluorescence intensity signals by HCS Fluorescent Imaging technology. Data from the assay component VALA_TUBIPS_Antagonist_CellCount was analyzed at the endpoint, VALA_TUBIPS_Antagonist_CellCount, in the positive analysis fitting direction relative to DMSO as the negative control and baseline of activity. Using a type of viability reporter, loss-of-signal activity can be used to understand viability. To generalize the intended target to other relatable targets, this assay endpoint is annotated to the cell cycle intended target family, where the subfamily is cell count.
# (§2) This HUVEC-HDF assay was designed to detect chemical suppression of tubulogenesis, i.e. antagonism. To measure tubulogenesis antagonism, HUVEC cells were co-cultured with HDF cells at a 1:3 ratio for 3-days in 10 ng/ml VEGF (i.e., favorable conditions with growth factors), then changed to assay medium containing 10 ng/ml VEGF and ToxCast compounds for an additional 3-day period. […]
# [8] = VALA_TUBHUV_Agonist_TubuleLength: VALA Sciences human Umbilical Vein Endothelial Tubule Formation (TUBHUV) Agonism Assay (AID 2284337)
# Procedure, shortened: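 HUVEC co-cultured with fibroblasts (1:3) 3 days in 10 ng/ml VEGF, then 3 days with compound plus VEGF; 0.1 % DMSO neutral control. Fixed, nuclear and CD31 stained; tubule length by fluorescence imaging.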
# [9] = VALA_TUBIPS_Agonist_CellCount: Viability Assessment in the VALA Sciences human iPS-derived Endothelial Tubule Formation (TUBIPS) Agonism Assay (AID 2284338)
# Protocol: as §1, with “plate.VALA_TUBIPS_Agonist_CellCount” for “plate.VALA_TUBIPS_Antagonist_CellCount”, “VALA_TUBIPS_Agonist” for “VALA_TUBIPS_Antagonist”, “VALA_TUBIPS_Agonist_CellCount” for “VALA_TUBIPS_Antagonist_CellCount”, “VALA_TUBIPS_Agonist_CellCount,” for “VALA_TUBIPS_Antagonist_CellCount,”
# as §2
smiles,measurement,setting,value
CO[C@H]1/C=C/O[C@@]2(C)Oc3c(C)c(O)c4c(O)c(c(/C=N/N5CCN(C)CC5)c(O)c4c3C2=O)NC(=O)/C(C)=C\C=C\[C@H](C)[C@H](O)[C@@H](C)[C@@H](O)[C@@H](C)[C@H](OC(C)=O)[C@@H]1C,AC50,[1],72.4 µM (active)
same,outcome,[2],inactive
CCCCOC(=O)c1ccc(O)cc1,AC50,[1],55.3 µM (active)
same,AC50,[2],100 µM (active)
same,AC50,[3],54.3 µM (active)
CC/C(=C(/CC)c1ccc(O)cc1)c1ccc(O)cc1,AC50,[1],1.24 µM (active)
same,AC50,SERPINA7 (gene 6906),1.87 µM (active)
same,AC50,[2],2.43 µM (active)
CCCCCCCCOc1ccc(C(=O)c2ccccc2)c(O)c1,AC50,SERPINA7 (gene 6906),39.1 µM (active)
Cc1oc2c(NC(=O)c3c(Cl)cccc3Cl)cccc2c1C(C)(C)O,AC50,SERPINA7 (gene 6906),13.6 µM (active)
O=C1O[C@H]([C@@H](O)CO)C(O)=C1O,outcome,[4],inactive
same,outcome,[5],inactive
NC(=O)c1nc(-c2cccc(-c3cc(F)ccc3OCC(F)(F)C(F)(F)F)c2)n[nH]1,AC50,SERPINA7 (gene 6906),3.35 µM (active)
OCCO,outcome,[1],inactive
same,outcome,[2],inactive
CC(C)(c1cc(Br)c(O)c(Br)c1)c1cc(Br)c(O)c(Br)c1,AC50,SERPINA7 (gene 6906),2.16 µM (active)
Clc1ccccc1C(c1ccccc1)(c1ccccc1)n1ccnc1,AC50,[3],0.129 µM (active)
O=c1c(-c2ccc(O)cc2)coc2cc(O)cc(O)c12,AC50,[3],21.6 µM (active)
CC(=O)N1CCN(c2ccc(OC[C@H]3CO[C@](Cn4ccnc4)(c4ccc(Cl)cc4Cl)O3)cc2)CC1,outcome,[3],inactive
O=C(O)Cn1c(=O)n(Cc2ccc(Br)cc2F)c(=O)c2ccc(Cl)cc21,AC50,SERPINA7 (gene 6906),18.1 µM (active)
O=C(O)Cc1cc(I)c(Oc2ccc(O)c(I)c2)c(I)c1,AC50,SERPINA7 (gene 6906),0.0733 µM (active)
O=C(Nc1ccc(Cl)cc1)Nc1ccc(Cl)c(Cl)c1,outcome,[6],inactive
CN(C)c1ccc(C(=C2C=CC(=[N+](C)C)C=C2)c2ccc(N(C)C)cc2)cc1,AC50,SERPINA7 (gene 6906),50 µM (active)
CCCCCc1ccc(N)cc1,AC50,SERPINA7 (gene 6906),29.9 µM (active)
CCCCCCCCOC(=O)c1cc(O)c(O)c(O)c1,outcome,[7],inactive
same,AC50,[8],50 µM (active)
same,AC50,[9],24.2 µM (active)
same,AC50,SERPINA7 (gene 6906),3.42 µM (active)
